Bioassay records: PubChem BioAssay, The Scripps Research Institute Molecular Screening Center
KLK7 zymogen act = activates the human kallikrein-7 zymogen. purified proKLK7, EDANS-DABCYL substrate fluorescence; 100% is mature enzyme control, 0% vehicle. activation, % at 7 µM. actives 0.9% (n = 370,000);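 active = activation above the mean of all tested compounds plus 3 SD, computed per campaign excluding outliers beyond control limits, cut at about 13% in these data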
Target sequence (P49862 whole entry, looked up): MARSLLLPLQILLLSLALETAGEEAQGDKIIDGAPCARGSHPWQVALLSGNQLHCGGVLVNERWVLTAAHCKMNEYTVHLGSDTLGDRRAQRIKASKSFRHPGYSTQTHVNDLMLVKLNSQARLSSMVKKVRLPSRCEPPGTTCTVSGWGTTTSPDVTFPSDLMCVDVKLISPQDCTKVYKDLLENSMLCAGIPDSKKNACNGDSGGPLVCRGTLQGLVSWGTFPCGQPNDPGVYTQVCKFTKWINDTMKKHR
PLCb3 inh = PLC-beta3 (human) inhibition, primary screen. Q01970. Purified PLC-beta3, fluorogenic substrate, fluorescence. inhibition, % at 12.2 µM. actives 0.18% (n = 370,000). AID 720704; in the data active = inhibition above about 11%;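 also: 0% = median of compound wells on plate and 100% = full blocker control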
sPLA2-III inh = Inhibits HGIII-sPLA2 liposome hydrolysis, primary screen. actives 0.56% (n = 370,000). QFRET BODIPY PC-A2 liposome hydrolysis, fluorescence. Q9NZ20. inhibition, % at 12.2 µM;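 active = inhibition above mean plus 3 SD of compounds lying within the high and low control bounds, cut at about 19% in these data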;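 also: 0% = median of test compound wells and 100% = no enzyme DMSO wells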
PLC-gamma1 inh = inhibitors of human phospholipase C gamma1; P19174; purified PLC-gamma1, fluorogenic substrate, fluorescence; inhibition, % at 12.2 µM; actives 0.84% (n = 370,000); AID 720700; in the data active = inhibition above about 9.5%
ADAM17 inh = inhibits human ADAM17; actives 0.83% (n = 370,000); AID 720648; P78536; inhibition, % at 6.95 µM; recombinant ADAM17, EDANS/DABCYL FRET peptide cleavage;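 active = inhibition above the mean of compounds lying between control limits plus 3 SD, set per campaign, cut at about 8.5% in these data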;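 also: 0% = DMSO-only wells as the low control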
ADAM10 inh = inhibitors of human ADAM10; inhibition, % at 7 µM; actives 0.62% (n = 370,000); AID 720582; O14672; recombinant ADAM10, EDANS/DABCYL FRET peptide cleavage, 3 h;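 active = inhibition above a per-campaign cutoff equal to the mean of compounds falling between control-based bounds plus 3 SD, cut at about 20% in these data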;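 also: 0% = DMSO wells while the 100% control is not disclosed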
ADAM10 counter = ADAM10 inhibition, counter-screen for ADAM17 exosite hits | shares compounds with ADAM17 inh | recombinant ADAM10, EDANS/DABCYL FRET peptide cleavage, 3 h | inhibition, % at 6.95 µM | actives 47% (n = 2,900);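 active = mean inhibition over the triplicate runs exceeds the activity threshold set in the earlier primary screen, cut at about 20% in these data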;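 also: 0% = DMSO wells and 100% = marimastat wells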
ADAM17 confirm = human ADAM17 inhibition, confirmation | shares compounds with ADAM17 inh | recombinant ADAM17, EDANS/DABCYL QFRET peptide cleavage | inhibition, % at 6.95 µM | actives 65% (n = 2,900) | AID 743257;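 active = mean inhibition across replicates above the hit cutoff set in the primary screen, cut at about 8.5% in these data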;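 also: 0% = DMSO wells and 100% = marimastat wells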
An asterisk follows results filed as active; i = inactive; x = no result given. The list is not random: actives were taken first. Their share in the collection is about 3.4%.

SMILES | KLK7 zymogen act | PLCb3 inh | sPLA2-III inh | PLC-gamma1 inh | ADAM17 inh | ADAM10 inh | ADAM10 counter | ADAM17 confirm
O=C(CN(C(=O)c1ccccc1Cl)C1CCCCC1)Nc1ccc(Cl)c([N+](=O)[O-])c1 | 0 | 0 | 0 | 1 | 3 | 10 | x | x
Cc1ccc(-n2c(N)c(S(=O)(=O)c3ccccc3)c3nc4ccccc4nc32)cc1 | -8 | -65 | -2 | -55 | -79 | -315 | x | x
CCN(CC(=O)Nc1c(F)cccc1F)C(=O)c1ccc(S(=O)(=O)N2CCC(C)CC2)cc1 | 0 | 0 | -5 | 2 | 10* | 12 | 10 | 7
O=C(CSc1nnc(-c2ccccc2)n1-c1ccc(Cl)cc1)NN=Cc1c[nH]c2ccccc12 | 0 | -1 | -22 | 0 | 11* | 20 | 29* | 12*
CCOC(=O)[C@]12CCCC=C1N(Cc1cccc3ccccc13)C(=O)[C@H](CC(=O)NCCc1ccccc1OC)C2 | 0 | -4 | -14 | 2 | 9.7* | 11 | 24* | 17*
Cc1nn(CCCC(=O)Nc2cc(Oc3ccccc3)cc([N+](=O)[O-])c2)c(C)c1[N+](=O)[O-] | 1 | -1 | -12 | 1 | 12* | 17 | 39* | 20*
COc1ccc(C)cc1NC(=O)CSc1nnc(COc2ccc(C)cc2)n1Cc1ccco1 | 1 | 2 | -19 | 5 | 11* | 19 | 26* | 15*
CCOc1ccc(N=c2oc3cc(O)ccc3cc2C(=O)NCC2CCCO2)cc1 (configuration not stated) | 6 | -222 | -1 | -153 | -280 | i | x | x
CCCCCN1CC(O)=C(c2nc3ccccc3[nH]2)C1=N | 0 | 5 | 2 | 2 | 10* | 11 | 12 | 8
C#Cc1ccc([C@@H]2C=C(C(=O)Nc3ccccc3)O[C@H](OCC)[C@H]2CCCO)cc1 | 0 | 3 | -11 | 5 | 11* | 16 | 11 | 8
Cc1ccc(C(=O)c2ccccc2C(=O)OCC(=O)Nc2ccc(SC(F)F)cc2)cc1 | -1 | 0 | -23 | 1 | 13* | 18 | 35* | 18*
COc1ccc(C(C)NC(=S)NC2CCCC2)cc1OC (configuration not stated) | 0 | 4 | 8 | 1 | -5 | -1 | x | x
CCN(CC)c1ccc(-c2nn3c(-c4ccc(C(C)(C)C)cc4)nnc3s2)cc1 | 5 | 1 | 2 | 1 | -8 | -25 | x | x
Cc1c(C(=O)N2CC3(CC(c4cccc(NC(=O)CC(c5ccccc5)c5ccccc5)c4)=NO3)C[C@@H]2C(N)=O)cc([N+](=O)[O-])cc1[N+](=O)[O-] (some centres not stated) | -1 | 3 | -17 | 3 | 11* | 19 | 34* | 19*
C=CCN1C(=O)[C@@H](CC(=O)NCCCOC)[C@]2(C(=O)OC)CCCCC=C12 | 0 | -1 | 1 | 2 | 2 | 0 | x | x
CNC(=O)c1c(C)[nH]c(=S)c(C#N)c1-c1ccco1 | 0 | -153 | 0 | -102 | -6 | -6 | x | x
COc1ccc(C2C(C(=O)Nc3ccc(Cl)cc3)CCC(=O)N2c2ccc(OC)cc2)cc1 (configuration not stated) | 0 | 0 | -23 | 2 | 5 | 6 | x | x
COC(=O)[C@]12C[C@H](CC(=O)NCC3CCCCC3)C(=O)N(CCc3ccc(OC)c(OC)c3)C1=C[C@H](C(C)(C)C)O[C@@H]2C | 0 | 5 | -9 | 1 | 9.7* | 7 | 19 | 11*
COc1cc(/C=C/C(=O)OCC(=O)c2c[nH]c3ccccc23)ccc1OC(F)F | 0 | -6 | -24 | -6 | 9.4* | 13 | 21* | 18*
O=C(NCc1ccccc1)c1onc(CSc2ccccc2)c1C(=O)NCc1ccccc1 | 0 | -6 | -14 | 2 | 5 | 12 | x | x
C[C@@H]1CC=C[C@H]2[C@H]1C(=O)N(Cc1ccccc1)[C@H]2c1ccc(-c2ccoc2)cc1F | 0 | -2 | -5 | 5 | 13* | 18 | 10 | 8
OC(c1ccccc1)(c1ccccc1)C1CCN(CCCOc2ccc(Br)cc2)CC1 | 0 | 4 | -12 | 4 | 6 | 9 | x | x
COC(=O)c1cccc(Cn2c(Cl)c(/C=N/Nc3ccccc3C)sc2=O)c1 | -1 | -14 | -14 | -7 | 9.5* | 14 | 20 | 12*
CCOC(=O)[C@@]12CN(C(=O)OC(C)(C)C)CC=C1N(Cc1ccc(OC)cc1)C(=O)[C@H]2CC(=O)NCc1ccc(C)o1 | 0 | -1 | -10 | 1 | 2 | 7 | x | x
CCN(c1ccc(OC)cc1)S(=O)(=O)c1nnc(NC(=O)C2CCCCC2)s1 | 0 | 6 | -6 | 2 | 10* | 5 | -2 | -1
SMILES | KLK7 zymogen act | PLCb3 inh | sPLA2-III inh | PLC-gamma1 inh | ADAM17 inh | ADAM10 inh | ADAM10 counter | ADAM17 confirm
Cc1ccc2c(COC(=O)CC3Sc4ccccc4NC3=O)cc(=O)oc2c1C (configuration not stated) | -1 | -2 | 4 | -2 | -4 | -11 | x | x
CCCOc1ccc(CC(=O)NNC(=S)Nc2ccccc2)cc1Br | 0 | 1 | 1 | 2 | 12* | 13 | 10 | 9
CN(Cc1ccccc1)S(=O)(=O)c1cccc(C(=O)OCc2ccc(C(F)(F)F)cc2)c1 | 0 | 0 | -3 | 1 | 1 | 2 | x | x
CC(C)(C)C(=O)N1CCN(c2ccc([N+](=O)[O-])c(NCc3cccnc3)c2)CC1 | 0 | 4 | -7 | 6 | 1 | 9 | x | x
COC(=O)[C@]12C[C@H](CC(=O)NCc3ccc(C)o3)C(=O)N(Cc3cccc4ccccc34)C1=C[C@H](C(C)C)O[C@@H]2C1CC1 | 0 | 1 | 0 | 5 | 11* | 19 | 9 | 8.9*
CCOC(=O)COc1ccc(S(=O)(=O)N2CCN(c3ccccc3F)CC2)cc1 | 1 | 1 | -6 | 2 | 0 | 7 | x | x
COC(=O)[C@]12C[C@H](CC(=O)N3CCCC3)C(=O)N(Cc3ccc4c(c3)OCO4)C1=C[C@H](COCc1ccccc1)O[C@@H]2C | 0 | 2 | 6 | 0 | -5 | -9 | x | x
Cc1ccc(NC(=O)CN(C)C(=O)COC(=O)/C=C/c2cccs2)cc1 | 0 | -7 | -3 | -1 | 0 | 5 | x | x
CCOc1ccc(S(=O)(=O)Nc2ccc(F)cc2)c(C)c1C | 0 | -2 | -27 | 1 | 9.5* | 18 | 17 | 12*
COC(=O)c1cccc(OCC(C)CN2CCC(C(O)(c3ccccc3)c3ccccc3)CC2)c1 (configuration not stated) | 0 | 4 | -17 | 6 | 4 | 8 | x | x
CCOC(=O)c1c(NC(=O)CSc2c[nH]c3ccccc23)sc2c1CCC2 | 2 | -3 | -32 | 1 | 9.8* | 18 | 34* | 21*
